Measurements taken from PubChem BioAssay (NCI).
This is part of a sample that, as a whole, favours compounds with a hit. Of some 83,000 tested, about 20% had one in any assay.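 Each cell line was grown in a 96-well plate and treated with one concentration of compound for 48 hours. Values below 10 were considered active.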 A number with no mark means an inactive call. Active and inactive are the calls of the source.

What follows are compounds tested on PC-3 prostate (assay: NCI-60 one-dose screen, 48 h (100 = growth as untreated, 0 = no growth, -100 = all killed)). Conditions: 10 µM.
Protocol: Growth inhibition of the PC-3 human tumor cell line is measured as a screen for anti-cancer activity. Cells are grown in 96 well plates and exposed to the test compound for 48 hours. Compounds are tested at a single concentration, which is 10^-5 M for most compounds. The reported endpoint is percent growth (GI% or GIPRCNT), where numbers from 0 - 100% represent growth inhibition, and numbers from -100% - 0 represent cell death. For example, a value of 40 represents 60% growth inhibition. A value of 0 means no net growth occurred over the course of the experiment. A value of -40 indicates 40% of cells at the beginning of the experiment died by the end of the experiment. A value of -100 means all cells are dead at the end of the experiment.
NCI-60 Human Tumor Cell Lines Screen was performed using the standard one-dose NCI protocol, which is described in more detail at https://dtp.cancer.gov/discovery_development/nci-60/default.htm.
Compounds with GIPRCNT values below 10 were considered active. Activity score was based on GIPRCNT using the following formula: […]
Score is 0 for GIPRCNT values of 100 or above, 50 for GIPRCNT values of 0, and 100 for GIPRCNT values of -100.

| Compound | growth |
| --- | --- |
| COc1cc2cc(Oc3ccc(NC(=O)Nc4ccc(C(F)(F)F)cc4)cc3)c(C)nc2cc1OC | 48.3% |
| COc1ccc(C(=O)N/N=C/c2cc(C(F)(F)F)ccc2Cl)cc1 | 90.9% |
| CC[C@@H](C(=O)[C@H](C)[C@H](O)[C@@H](C)[C@H]1O[C@H]([C@@H](CC)C(=O)O)CC[C@H]1C)C1O[C@]2(C=C[C@@H](O)[C@]3(CC[C@@](C)([C@H]4CC[C@](O)(CC)[C@H](C)O4)O3)O2)[C@H](C)C[C@@H]1C (stereo not given in full) | 27.5% |
| COc1cc(C2CC(c3ccccc3)=NN2C(C)=O)cc(OC)c1OC (stereo not given) | 37.3% |
| COc1cc(C2CC(c3cc(Cl)c(C)cc3O)=NN2c2ccc(S(N)(=O)=O)cc2)cc(OC)c1OC (stereo not given) | 0.104% (active) |
| CN(C)CCC1(c2ccccc2)CCN(C)C1=O (stereo not given) | 99.7% |
| COC(=O)c1c[nH]c2cc(OC(C)C)c(OC(C)C)cc2c1=O | 93.1% |
| C#CCOc1c(OC)cc(C(=O)/C(C)=C/c2cccc(N=[N+]=[N-])c2)cc1OC | 22.7% |
| O=C(COc1cccc(/C=C2\CSc3ccccc3C2=O)c1)c1ccc(Cl)cc1 | -39.6% (active) |
| O=C(/C=C/c1cccc(B(O)O)c1)c1cccc(B(O)O)c1 | 26.1% |
| Cc1cc(Cl)ccc1Nc1nc(C(F)(F)F)ccc1C(=O)N/N=C/c1cccc(O)c1 | 29.7% |
| NC(N)=N/N=C(\c1ccccc1)C(O)c1ccccc1 (stereo not given) | 94.6% |
| C=C(NC(=O)C(=C)NC(=O)c1csc(C2=NC3c4csc(n4)C4NC(=O)c5csc(n5)C(C(C)(O)C(C)O)NC(=O)C5CSC(=N5)C(=CC)NC(=O)C(C(C)O)NC(=O)c5csc(n5)C3(CC2)NC(=O)C(C)NC(=O)C(=C)NC(=O)C(C)NC(=O)C(C(C)CC)NC2C=Cc3c(C(C)O)cc(nc3C2O)C(=O)OC4C)n1)C(N)=O (stereo not given) | 63.7% |
| COc1ccc2c(c1)OC(N)=C(C#N)C2c1cc(OC)c(OC)c(OC)c1 (stereo not given) | 19.7% |
| COC(=O)c1cc2oc(/C=C3/SC(=S)N(N)C3=O)cc2n1Cc1ccccc1 | -3.5% (active) |
| NC(N)=N/N=C(\N=Nc1ccccc1)c1ccc(Cl)cc1 | 25.1% |
| COc1ccc(C(c2ccc(OCCN(C)C)cc2)c2cc3ccccc3c3ccccc23)cc1 (stereo not given) | 60.7% |
| COc1ccc2nc(-c3ccc(Cl)cc3)cc(-c3nnc(SC/C(=N\O)c4ccccc4)n3-c3ccccc3)c2c1 | 54.1% |
| O=C(O)COc1c(Cl)cc([N+](=O)[O-])cc1Cl | 65.3% |
| Cc1ccc(Cl)cc1NC(=O)CCl | 81.2% |

| Compound | growth |
| --- | --- |
| Cc1ccc(S(=O)(=O)N(C)CCCCCC(=O)O)cc1 | 98.2% |
| Cc1cc(SCc2ccccc2)nc(N)n1 | 111% |
| O=C(O)c1cn(C2CC2)c2cc(N3CCN(C(=O)c4cc(-c5ccc(Cl)cc5)nc5ccccc45)CC3)c(F)cc2c1=O | 70.7% |
| COc1ccc(/C=C/c2nnc(/C=C/c3ccc(OC)c(OC)c3)o2)cc1OC | 31.5% |
| COc1cc(N)c2ncccc2c1SC | 101% |
| CCOC(=O)c1cc(C(=O)c2ccc(OC)c(OC)c2)n2c1ccc1ccc3cccnc3c12 | 22.2% |
| COc1cc2cc(Oc3ccc(NC(=O)c4ccccc4)cc3)c(C)nc2cc1OC | 75.4% |
| C=CCN(CC=C)C(=O)[C@H](CC)[C@@H]1CC[C@@H](C)[C@@H]([C@H](C)[C@@H](O)[C@@H](C)C(=O)[C@H](CC)C2O[C@]3(C=C[C@@H](O)[C@]4(CC[C@@](C)([C@H]5CC[C@](O)(CC)[C@H](C)O5)O4)O3)[C@H](C)C[C@@H]2C)O1 (stereo not given in full) | 2.56% (active) |
| CN(C)CCCOc1ccccc1NC1=C(Cl)C(=O)C(Nc2ccccc2OCCCN(C)C)=C(Cl)C1=O | -20.8% (active) |
| CS(=O)(=O)c1nccc(-c2c(-c3ccc(OCCc4ccccc4)cc3)nc3sccn23)n1 | 93.9% |
| COc1cccc2ccc(CC(O)(c3ccccc3)c3ccccc3)nc12 | 79% |
| CS(=O)(=O)c1nccc(-c2c(-c3cccc(O)c3)nc3sccn23)n1 | 96.8% |
| IC(I)I | 109% |
| Clc1ccc(/C=C2\CCCC3C2=Nc2ccccc2NC3c2ccc(Cl)cc2)cc1 (stereo not given) | 77.3% |
| CCOc1ccccc1/C=N\N=C\c1ccccc1O | 95.8% |
| CCOC(=O)C1=CSC2=NC3=C(CCC/C3=C\c3ccc(Cl)cc3)C(c3ccc(Cl)cc3)N12 (stereo not given) | 101% |
| Cc1ccc(NCCNCC(C)(C)O)c2c(=O)c3ccc(Cl)cc3sc12 | 36.8% |
| CN(C)c1nc(N)c2nccnc2n1 | 104% |
| O=C(CCNC(=O)c1nc(-c2ccccc2)n(-c2ccc(Cl)cc2)n1)NO | 89.6% |
| COc1cc(-c2nn(-c3cccc(NC(=O)NCCNC(=O)c4cccc(C(F)(F)F)c4)c3)cc2-c2ccncc2)ccc1Cl | 17.6% |
